Out of some 52,000 compounds screened, about 4,300 (8.3%) were called active. Cut-off read from the data, not from the text of the source: active = survival mostly below about 52% (no sharp cut-off); inactive = mostly above about 56%. The sample as a whole holds a higher share of actives than the screen did.
These molecules were tested on DeltatarO mutant (assay: growth inhibition of S. aureus wild type versus tarO mutant, primary screen, teichoic acid synthesis inhibitors, RN4220, OD600 (AID 463173)). Details: OD600, 18 h, stronger effect = lower value, screened at 18.75 µg/mL (by protocol).
`Nc1c(-c2nc(-c3ccc(F)cc3)cs2)c2ccccn2c1C(=O)c1ccc2c(c1)OCO2` was tested, and the survival was 89% (inactive). In the case of `CCCCNc1nc2c(S(=O)(=O)c3ccc(C)cc3)nnn2c2ccsc12`, the survival is reported as 114% (inactive). `COc1cc(CNc2ccc3[nH]c(=O)[nH]c3c2)cc(Br)c1OCc1ccc(F)cc1` was tested, and the survival was 99% (inactive). In the case of `Cc1ccc(-c2noc(CCC(=O)N(C)c3ccccc3F)n2)cc1`, the survival is reported as 38% (active). `CCc1ccccc1NC(=O)C(CC)Oc1ccccc1-c1nnc(-c2ccccc2)o1` (stereo unspecified) was tested, and the survival was 32% (active). `Cc1cc(=O)n2c(C(=O)Nc3ccc(C)c(C)c3)c(C(=O)Nc3ccccc3)sc2n1` was tested, and the survival was 52% (inactive). For `COc1ccc(C)cc1Nc1nc(-c2cccc(Cl)c2)c2c(n1)-c1ccccc1OC2`, the survival was 68% (inactive). `COc1ccccc1N1CCN(C(=O)c2cc3c(=O)n(Cc4cccs4)ccc3nc2C)CC1` was tested, and the survival was 74% (inactive). In the case of `COc1cccc(NC(=O)CC(=O)Nc2ccc3nc4n(c(=O)c3c2)CCCCC4)c1`, the survival is reported as 96% (inactive). In the case of `COc1ccccc1-c1nc(S(=O)(=O)c2ccc(Cl)cc2)c(N2CCCCCC2)o1`, the survival is reported as 60% (inactive). For `O=C(Nc1cccc(-n2cnnn2)c1)c1ccccc1`, the survival was 95% (inactive). For `Cc1ccc2nc(-c3ccc(Cl)c(NC(=O)COc4cccc(C)c4C)c3)oc2c1`, the survival was 48% (active). `CCC(C)NC(=O)c1ccccc1NC(=O)CN1C(=O)c2cccc3cccc1c23` (stereo unspecified) was tested, and the survival was 50% (inactive). In the case of `O=c1n(Cc2ccc(F)cc2Cl)c2ccccc2c2nc(-c3ccccc3)nn12`, the survival is reported as 125% (inactive). For `O=C(O)C1C2C=CC(C2)C1C(=O)NCc1cccs1` (stereo unspecified), the survival was 83% (inactive). `COc1ccc(CNC(=O)c2cc3c(=O)n(Cc4ccco4)ccc3nc2C)c(OC)c1` was tested, and the survival was 67% (inactive). `Cc1ccc(Cl)cc1-n1ncc2c(N3CCC(C)CC3)ncnc21` was tested, and the survival was 128% (inactive). With `O=C(CSc1nnc(-c2ccccc2)c(-c2ccccc2)n1)NC1CCCC1` the survival was 77% (inactive). With `Cc1ccc(N2CCN(S(=O)(=O)c3ccc(F)c(C(=O)Nc4ccc(Cl)cc4Cl)c3)CC2C)cc1` (stereo unspecified) the survival was -4% (active). `CC(=O)C1=C(OC(=O)C(C)C)c2ccccc2S(=O)(=O)N1Cc1ccccc1` was tested, and the survival was 104% (inactive). In the case of `CC1=C(c2ccc(C)c(C)c2)S(=O)(=O)N=C1N1CCC(C(=O)N2CCCCC2)CC1`, the survival is reported as 109% (inactive). In the case of `Cc1ccccc1CN1c2ccccc2-c2nc(SCC(=O)NCc3ccccc3)ncc2S1(=O)=O`, the survival is reported as 20% (active). `O=C(Nc1c(C(=O)N2CCN(c3ccccc3F)CC2)oc2ccccc12)c1ccc(Br)o1` was tested, and the survival was 80% (inactive). `Cc1cc(C)n(CCCO)c(=O)c1C#N` was tested, and the survival was 86% (inactive). `CN(c1ccc(Cl)cc1)S(=O)(=O)c1nnc(NC(=O)c2ccco2)s1` was tested, and the survival was 62% (inactive). With `COC(=O)C1=CN(CCCN2CCCC2=O)C=C(C(=O)OC)C1c1cccs1` the survival was 77% (inactive). With `CCn1c2c(c(=O)n3ncc(C(=O)Nc4ccc(F)c(Cl)c4)c13)CN(Cc1ccc(OC)cc1)CC2` the survival was 17% (active). In the case of `CCc1nn2c(-c3ccccc3OC)ccnc2c1-c1ccc(F)cc1`, the survival is reported as 2% (active). With `Oc1cccc(Nc2cc(-c3ccccc3)ncn2)c1` the survival was 63% (inactive). `Cc1cc(NS(=O)(=O)c2ccc(NC(=O)COc3cc(C)c(Br)cc3C(C)C)cc2)no1` was tested, and the survival was 13% (active). For `COC(=O)c1ccc(NC(=O)CCc2c(C)nc3c(c(C)nn3C(C)(C)C)c2C)cc1`, the survival was 59% (inactive). With `CC(C)NC(=O)CSc1nc(-c2ccco2)cc(C(F)(F)F)n1` the survival was 64% (inactive). In the case of `COC(=O)c1ccn(-c2nc(-c3ccc(Cl)cc3)cc(C(F)(F)F)n2)n1`, the survival is reported as 13% (active). In the case of `CNC(=O)c1ccc(CSc2nc3cccnc3n2Cc2cccc(F)c2)cc1`, the survival is reported as 118% (inactive). In the case of `CCC(=O)Oc1ccc(/C=C(\C#N)c2nc3ccccc3[nH]2)cc1OC`, the survival is reported as 47% (inactive). In the case of `CC(C)c1nn2c(=O)cc(COC(=O)c3ccccc3NC(=O)C3CCCCC3)nc2s1`, the survival is reported as 90% (inactive). `COc1ccc(OC)c(-c2cc(C(=O)Nc3cccc(Cl)c3C)no2)c1` was tested, and the survival was 2% (active). For `COc1cccc(-c2noc(-c3cc(C(C)C)[nH]n3)n2)c1OC`, the survival was 73% (inactive). With `COc1ccc(-c2noc(CSc3nnc(-c4ccncc4)n3-c3ccc(C)cc3)n2)cc1OC` the survival was 67% (inactive). For `Cc1ccc(-c2cc3c(n2-c2ccc(C)cc2)CC(C)(C)CC3=O)cc1`, the survival was 74% (inactive). `COc1cccc(-c2cc(C(=O)Nc3ccn(Cc4ccc(C)cc4)n3)no2)c1` was tested, and the survival was 33% (active). With `COc1cccc(C2Nc3ccccc3-c3nnc(SCc4ccccc4)nc3O2)c1OC` (stereo unspecified) the survival was 140% (inactive). In the case of `COC(=O)c1ccc(NC(=O)CSc2ccc(-c3sc(-c4ccccc4)nc3C)nn2)cc1`, the survival is reported as 56% (active). For `COc1cccc(CNC(=O)CCn2nc(C)c3c(C)n(-c4ccccc4)nc3c2=O)c1`, the survival was 83% (inactive). In the case of `O=C1CN(C(=O)c2ccc(S(=O)(=O)N3CCCCC3)cc2)C(c2ccc(F)cc2)c2cc(Br)ccc2N1` (stereo unspecified), the survival is reported as 77% (inactive). With `O=C(CN(CC1CCCO1)S(=O)(=O)c1ccc(S(=O)(=O)N2CCOCC2)cc1)Nc1ccccc1` (stereo unspecified) the survival was 89% (inactive). For `C=CCc1c(C)nc2nc(SCC(=O)Nc3cccc(Cl)c3)nn2c1C`, the survival was 102% (inactive). In the case of `CCN(CC)C(=O)c1sc2c(c1C)c(=O)n(-c1ccc(Cl)c(Cl)c1)c(=O)n2Cc1cc(=O)n2c(C)cccc2n1`, the survival is reported as 32% (active). In the case of `Cc1c(NC(=O)Cc2ccc(Cl)cc2)cccc1-c1nc2cccnc2s1`, the survival is reported as 114% (inactive). `NC(=O)CN(C1CCCCC1)S(=O)(=O)c1ccc(Br)cc1` was tested, and the survival was 96% (inactive). With `Cc1nc2cccnc2n1C1CCN(C(=O)Nc2ccc(Cl)cc2)CC1` the survival was 81% (inactive). For `Cc1ccc(C)c(N2CCN(C(=O)c3ccc4[nH]c(C)c(C)c4c3)CC2)c1`, the survival was 80% (inactive). With `CCN(c1ccc(Cl)cc1)S(=O)(=O)c1nnc(NC(=O)C2CCCCC2)s1` the survival was 74% (inactive). For `Cc1cc(OCCCn2c(CCNC(=O)C3CCCCC3)nc3ccccc32)ccc1Cl`, the survival was 4% (active). In the case of `Cc1cccc(CCNC(=O)c2ccc(CSCc3cccc(Cl)c3)o2)c1`, the survival is reported as 70% (inactive). `CCc1ccc(NC(=O)C2CCN(S(=O)(=O)c3cccc(-c4noc(C)n4)c3)CC2)cc1` was tested, and the survival was 77% (inactive). In the case of `CCN(CC)c1ccc(NC(=O)c2sc3nc4c(cc3c2N)CN(C)CC4)cc1`, the survival is reported as 181% (inactive). For `CCN(CC)c1ccc(NC(=O)CCS(=O)(=O)c2cc3c(cc2Cl)NC(=O)CO3)c(C)c1`, the survival was 86% (inactive). With `COc1ccc(-n2c(=O)c3ccc(C(=O)NCc4ccc(C)cc4)cc3n(CC(=O)Nc3cccc(F)c3)c2=O)cc1` the survival was 79% (inactive). For `Cn1c(=O)c2c(nc(SCC(=O)Nc3ccccc3F)n2Cc2ccccc2F)n(C)c1=O`, the survival was 65% (inactive). In the case of `CCn1c(=NC(=O)c2ccc3c(c2)OCCO3)sc2c(C)ccc(OC)c21`, the survival is reported as 120% (inactive).
